Mtb BioA inh: blocks M. tuberculosis BioA enzyme activity. purified M. tuberculosis BioA enzyme, plate reader. inhibition, % at 9.99 µM. 360,000 compounds, 0.096% hits; in the data active means inhibition above about 40%; inconclusive means no clear call, values can overlap the other calls
FBA Mtb inh: inhibits M. tuberculosis FBA enzyme; purified M. tuberculosis FBA, fluorescence read-out; inhibition, % at 1 µM; 360,000 compounds, 2.3% hits; AID 588726;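 further: 0% = vehicle and 100% = reference inhibitor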
Target sequence (P9WQA3 whole entry, looked up): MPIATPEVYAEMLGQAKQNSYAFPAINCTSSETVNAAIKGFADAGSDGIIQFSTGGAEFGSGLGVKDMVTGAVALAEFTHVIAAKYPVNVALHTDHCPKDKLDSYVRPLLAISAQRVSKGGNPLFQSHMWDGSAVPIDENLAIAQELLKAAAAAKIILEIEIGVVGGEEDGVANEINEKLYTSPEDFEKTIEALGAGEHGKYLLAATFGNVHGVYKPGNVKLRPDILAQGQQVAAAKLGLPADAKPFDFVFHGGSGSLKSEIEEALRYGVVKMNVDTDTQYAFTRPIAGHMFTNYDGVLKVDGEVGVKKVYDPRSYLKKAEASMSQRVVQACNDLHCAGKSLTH
Mtb hypoxia inh: inhibitors of hypoxia-regulated fluorescent reporter in Mycobacterium tuberculosis; M. tuberculosis hypoxia-regulated fluorescent reporter, fluorescence; fluorescence inhibition, % (no concentration beside the values); 300,000 compounds, 0.1% hits; in the data active means fluorescence inhibition mostly above about 23%, no sharp cut-off; inactive means mostly below about 17%
FadD28 binding: inhibitors of Mycobacterium tuberculosis FadD28 bisubstrate binding | FadD28 bisubstrate probe binding, fluorescence polarization | inhibition, % at 12.5 µM | 360,000 compounds, 0.22% hits | AID 588549; in the data active means inhibition above about 8.5%, passing the limit was not always enough; inconclusive means no clear call, values can overlap the other calls
GDH-TPI counter-1: GDH-TPI coupled enzyme inhibition counter-screen; GDH-TPI coupled enzyme counterscreen, NADH absorbance; inhibition, % at 4.8 µM; 360,000 compounds, 1.2% hits; in the data active means inhibition above about 30%;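 further: 0% = DMSO wells and 100% = wells lacking the enzyme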
Mtb FBA confirm: Mtb FBA inhibition, confirmed | shares compounds with FBA Mtb inh | purified M. tuberculosis FBA, fluorescence read-out | inhibition, % at 1 µM | 5,600 compounds, 78% hits | AID 651616;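 further: 0% = vehicle wells and 100% = reference inhibitor wells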
GDH-TPI counter-2: inhibits GDH-TPI coupling enzymes, flagging Mtb FBA hits; shares compounds with FBA Mtb inh; GDH-TPI coupled enzyme counterscreen, fluorescence; inhibition, % at 1 µM; 5,600 compounds, 81% hits; AID 652141; in the data active means inhibition above about 10%
Starred values were filed as active, the others as inactive; ? = inconclusive; . = no result given; + = active, no number. Sampled rows, rich in hits. Any-hit rate of the full collection: about 2.9%. Unless noted, no stated cut-off is given here; in the data, active means inhibition above about 27%; inactive means the rest.

SMILES | Mtb BioA inh | FBA Mtb inh | Mtb hypoxia inh | FadD28 binding | GDH-TPI counter-1 | Mtb FBA confirm | GDH-TPI counter-2
Cc1cc(OCC(=O)NC2CC2)c2c(C)c(C)c(=O)oc2c1 | 0 | 76* | 0 | -2 | 14 | 53* | 45*
CCOc1ccc(-c2cc(C(=O)NCCCN3CCOCC3)c3ccccc3n2)cc1 | 0 | 35* | 8 | 1 | 25 | 116* | 88*
COc1ccc(-c2cc(C(F)(F)F)n3ncc(C(=O)NCc4ccco4)c3n2)cc1 | -1 | 30* | . | 0 | 24 | 165* | 145*
CN(C)c1nc(-c2ccc([N+](=O)[O-])cc2)cs1 | 0 | 34* | . | -1 | 12 | 194* | 142*
Cc1ccc(C2CC(c3cccs3)n3nc(N)nc3N2)cc1 (stereo not drawn) | -4 | 60* | 3 | -4 | 18 | 8 | 4
COCCNC(=O)C[C@@H]1CC[C@@H]2[C@@H](COc3ccc(NC(=O)C4CCCC4)cc3C(=O)N2C)O1 | -4 | . | . | . | . | . | .
CCCN1C[C@@H](C)[C@@H](OC)CN(C)C(=O)c2cc(NC(=O)C3CCOCC3)ccc2OC[C@@H]1C | -2 | . | . | . | . | . | .
C[C@H](CO)N1C[C@H](C)[C@@H](CN(C)S(=O)(=O)c2cccs2)OCCCC[C@H](C)Oc2ccc(NS(=O)(=O)c3cccs3)cc2C1=O | -1 | . | . | . | . | . | .
CC(=O)N1c2ccccc2NC2=C(C(=O)CCC2)C1c1ccco1 (stereo not drawn) | -3 | 0 | -6 | -2 | 26 | . | .
COc1ccc(CCn2c(=N)c(C(=O)NC3CCCC3)cc3c(=O)n4ccccc4nc32)cc1 | -4 | -5 | 3 | -6 | -2 | . | .
O=C(N/N=C/c1c(O)n(CCc2ccccc2)c(=O)[nH]c1=O)c1ccccc1O | . | 14 | -1 | 1 | 20 | . | .
C[C@@H]1CN([C@H](C)CO)C(=O)c2cccc(NS(C)(=O)=O)c2O[C@H]1CN(C)S(=O)(=O)c1ccccc1 | -1 | . | . | . | . | . | .
OC1CCC(Nc2ccn3nc(-c4cccc(OCc5ccccc5)c4)cc3n2)CC1 (stereo not drawn) | -1 | 29* | . | -6 | 8 | 54* | 39*
Cc1cc(OCC(=O)NC2CCS(=O)(=O)C2)c2c3c(c(=O)oc2c1)CCC3 (stereo not drawn) | -1 | 23 | 2 | 0 | 3 | . | .
Cc1cccc(C(=O)N(C)c2nnc(-c3ccncc3)s2)c1 | 0 | 0 | . | 1 | 6 | . | .
O=C(NN1C(=O)C2C3C=CC(C3)C2C1=O)c1ccccc1 (stereo not drawn) | . | 77* | 6 | -4 | 4 | 1 | -3
CCC1Cc2c(nc(N)c3c(N)nc(N4CCCCC4)c(C#N)c23)O1 (stereo not drawn) | . | 42* | 8 | 3 | 4 | 121* | 110*
COc1ccc(NC(=O)N2C[C@H](O)COC[C@H]3O[C@H](CC(=O)N4CCN(C)CC4)CC[C@@H]32)cc1 | 0 | . | . | . | . | . | .
Nc1ccc(Nc2ccccc2)c(S(=O)(=O)O)c1 | 3 | 90* | . | 81* | 13 | 84* | 70*
C/C=C/c1cnc2c(c1)C(=O)N([C@@H](C)CO)C[C@H](C)[C@@H](CN(C)C(=O)c1ccc3c(c1)OCO3)O2 | 2 | . | . | . | . | . | .
CC1(C)CC(=O)c2cc(OCC(=O)NCc3cccnc3)ccc2O1 | 2 | 62* | 6 | -1 | -1 | -3 | -6
CCCCCn1c(NC(=O)c2ccco2)c(S(=O)(=O)c2ccc(C)cc2)c2nc3ccccc3nc21 | 1 | 96* | 9 | 1 | 24 | 30* | 21*
CC(C)(C)c1ccc(CS(=O)(=O)CC(O)CN2CCCC2=O)cc1 (stereo not drawn) | 0 | 0 | -8 | -2 | -1 | . | .
Fc1ccccc1-c1ccc(C=NNc2nc3ccccc3[nH]2)o1 | . | . | 6 | . | . | . | .
CCC(CO)Nc1ccn2nc(-c3cccc(Cl)c3)cc2n1 (stereo not drawn) | 2 | 31* | . | -3 | 7 | 28* | 21*
SMILES | Mtb BioA inh | FBA Mtb inh | Mtb hypoxia inh | FadD28 binding | GDH-TPI counter-1 | Mtb FBA confirm | GDH-TPI counter-2
Cc1cccc(Cc2c(C)nc3c(C(=O)NCc4ccco4)cnn3c2C)c1 | 19 | 31* | -3 | 0 | 5 | 194* | 148*
COc1cc2c(cc1OC)CN(CC(=O)Nc1ccccc1C#N)CC2 | 0 | 65* | . | -5 | 1 | 156* | 176*
Cc1cccc(NC(=O)CNC(=O)COC(=O)C2CC2C)c1C (stereo not drawn) | -1 | 30* | 8 | 0 | -2 | 2 | -2
CCCC(=O)N1CCN(Cc2ccc3c(c2)OCO3)CC1 | 1 | 4 | 9 | -2 | 6 | . | .
O=C(OCC(=O)N1CCC(Cc2ccccc2)CC1)c1ccccc1O | 2 | -1 | 6 | -2 | 6 | . | .
O=C1NCCCC1C(=O)NN=Cc1ccccc1[N+](=O)[O-] (stereo not drawn) | . | . | 12 | . | . | . | .
COc1ccc2c(c1)CCc1cc(C(=O)N3CCN(c4ccc(N5CCOCC5)nn4)CC3)sc1-2 | 1 | 41* | 8 | -2 | 34* | + | 195*
CCOC(=O)N1CCC(NC(=O)c2ccc3c(c2)N(Cc2ccccc2)CCS3)CC1 | -2 | 28* | . | -3 | 0 | 65* | 62*
COc1ccc(-c2cc3cc(OC)c(OC)cc3c(C)n2)cc1 | 7 | 47* | 5 | -1 | -5 | 73* | 55*
CCNC(=S)N1CCc2cc(OC)c(OC)cc2C1COc1ccccc1OC (stereo not drawn) | 4 | 38* | 5 | -4 | -5 | + | +
CCCCCn1cc(C(=O)C(=O)N2CCOCC2)c2ccccc21 | -1 | -3 | 3 | -4 | 13 | . | .
O=C(NN=C/C(Br)=C/c1ccccc1)C1CC1 | . | . | 12 | . | . | . | .
O=C(N/N=C1/C(=O)c2cccc3cccc1c23)c1ccc(Cl)cc1 | -2 | 80* | . | 1 | 8 | 79* | 62*
CCCNC(=O)N[C@H]1CC[C@H](CCNS(=O)(=O)c2cccc(F)c2)O[C@H]1CO | 3 | . | . | . | . | . | .
Cc1cccc(C(=O)c2ccccc2C(=O)O)c1O | -2 | -2 | 7 | 1 | 11 | . | .
CCOC(=O)CCc1c(C)nc2cc(-c3ccccc3OC)[nH]n2c1=O | -2 | 28* | 6 | 0 | -6 | 138* | 124*
CCO[C@H]1c2c(ccc3ccc(=O)oc23)OC(C)(C)[C@H]1O | -1 | 35* | . | -3 | 9 | + | +
CCCCn1c(-c2cccc(Br)c2)nc2cc3[nH]c(=O)c(C(C)C)nc3cc21 | -2 | 34* | 23 | -9 | 21 | 8 | -1
O=S(=O)(Cc1ccccc1)Nc1ccccc1 | 0 | -1 | 21 | -4 | 5 | . | .
O=C1CC2(CCN(C(=O)COc3ccccc3)CC2)Oc2ccccc21 | 8 | 7 | 8 | -4 | 8 | . | .
N=c1c(C(=O)NCc2ccccc2)cc2c(=O)n3ccccc3nc2n1Cc1ccco1 | -2 | 50* | -1 | -5 | 17 | 88* | 78*
CO[C@H]1CN(C)C(=O)c2cc(NC(C)=O)ccc2OC[C@@H](C)N(C(=O)C2CCC2)C[C@@H]1C | 2 | . | . | . | . | . | .
CC(=O)OCC(=O)[C@@]12OC(C)(C)OC1CC1C3CC(F)C4=CC(=O)C=C[C@]4(C)[C@@]3(F)C(O)C[C@@]12C (stereo partly drawn) | . | . | 5 | . | . | . | .
O=C(COC(=O)C1COc2ccccc2O1)c1ccc(F)cc1 (stereo not drawn) | -1 | 2 | . | 0 | 4 | . | .
